# KDM5B inhibitor = inhibitors of human KDM5B histone demethylase; hit rate 2.6% among 220,000; Q9UGL1; Potency, µM (doses to about 57.7 µM), hits mostly inhibitors; KDM5B demethylase, FDH-coupled NADH fluorescence (FDH is formaldehyde dehydrogenase); AID 1347165; active means well fitted inhibition curve with a large enough effect; further: 0% is about no effect; nearly all actives have a fitted effect of over 70% in size
# Target sequence (Q9UGL1 whole entry, looked up): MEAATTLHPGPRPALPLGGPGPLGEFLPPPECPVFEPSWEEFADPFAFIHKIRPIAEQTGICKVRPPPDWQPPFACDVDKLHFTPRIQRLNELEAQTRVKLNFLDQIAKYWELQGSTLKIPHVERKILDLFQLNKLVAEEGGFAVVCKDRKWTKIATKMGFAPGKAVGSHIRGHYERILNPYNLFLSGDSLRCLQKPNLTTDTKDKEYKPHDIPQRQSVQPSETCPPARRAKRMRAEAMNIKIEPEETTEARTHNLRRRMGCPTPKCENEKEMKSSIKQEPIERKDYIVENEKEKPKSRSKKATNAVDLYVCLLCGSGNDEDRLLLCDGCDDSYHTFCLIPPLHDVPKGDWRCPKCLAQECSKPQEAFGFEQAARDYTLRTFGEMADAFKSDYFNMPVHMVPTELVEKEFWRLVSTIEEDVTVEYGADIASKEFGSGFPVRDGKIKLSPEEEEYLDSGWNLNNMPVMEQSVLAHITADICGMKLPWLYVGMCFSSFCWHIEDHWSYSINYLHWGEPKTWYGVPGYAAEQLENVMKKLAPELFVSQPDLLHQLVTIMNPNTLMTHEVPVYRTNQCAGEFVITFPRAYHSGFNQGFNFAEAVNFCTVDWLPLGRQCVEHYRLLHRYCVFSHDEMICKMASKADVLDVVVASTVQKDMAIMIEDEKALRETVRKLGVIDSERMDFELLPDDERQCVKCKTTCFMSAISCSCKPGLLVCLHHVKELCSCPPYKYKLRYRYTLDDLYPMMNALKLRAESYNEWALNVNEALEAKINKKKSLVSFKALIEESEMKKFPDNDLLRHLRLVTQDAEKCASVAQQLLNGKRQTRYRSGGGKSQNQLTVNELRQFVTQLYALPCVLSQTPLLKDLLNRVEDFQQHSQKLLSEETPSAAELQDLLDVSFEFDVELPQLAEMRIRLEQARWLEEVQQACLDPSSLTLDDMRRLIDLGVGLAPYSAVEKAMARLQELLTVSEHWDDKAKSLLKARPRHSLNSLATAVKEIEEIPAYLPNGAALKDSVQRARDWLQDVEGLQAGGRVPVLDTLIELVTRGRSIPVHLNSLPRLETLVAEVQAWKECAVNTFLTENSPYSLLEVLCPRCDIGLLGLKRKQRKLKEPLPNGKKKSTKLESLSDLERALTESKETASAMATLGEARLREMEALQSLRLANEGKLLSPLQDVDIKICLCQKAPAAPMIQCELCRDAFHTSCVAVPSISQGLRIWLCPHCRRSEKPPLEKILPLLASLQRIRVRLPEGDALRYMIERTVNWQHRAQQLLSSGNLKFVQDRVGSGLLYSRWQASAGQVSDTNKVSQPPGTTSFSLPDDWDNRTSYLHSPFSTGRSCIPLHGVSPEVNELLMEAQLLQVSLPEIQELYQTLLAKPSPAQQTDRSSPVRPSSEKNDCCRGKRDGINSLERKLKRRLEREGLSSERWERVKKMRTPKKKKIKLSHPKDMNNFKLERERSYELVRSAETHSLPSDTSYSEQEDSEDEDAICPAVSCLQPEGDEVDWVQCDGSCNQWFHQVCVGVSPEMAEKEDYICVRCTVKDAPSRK
#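 Here, H3K4me3 peptide (12.5 µM in substrate mix) is demethylated by KDM5BΔAP, 200 nM final, after 10 min compound exposure. Formaldehyde product is coupled through FDH (0.25 U/mL in mix) to NADH fluorescence; 30-min ΔRFU feeds dose-response curves.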
# The depositor's hits bear a star; i = inactive; ! = not confirmed by another sample. The entries come from a sample that favours hits as a whole. Potency means the concentration at half of the fitted maximal effect.
SMILES,KDM5B inhibitor
COC(=O)C1=C(C)NC(=O)CC1c1c(F)cccc1Cl (centres undefined),i
O=C(O)COCC(=O)N[C@H]1CCN2C(=O)c3cc(-c4ccccc4)ccc3NC(=O)[C@H]12,i
CC(C)(C)Sc1ccc2nn(CC(=O)Nc3ccccc3F)c(=O)n2n1,i
Cn1c(SCC(=O)Nc2sccc2C#N)nnc1-c1cccc(Cl)c1,i
COc1cccc(Cn2nnc3c(=O)[nH]c(C4CCN(C(=O)c5ccccc5)CC4)nc32)c1,i
CCN1CCN(CCOc2ccc3c(=O)c(-c4ccc(Cl)cc4)coc3c2)CC1,i
O=C(NC(=S)Nc1ccc(CN2CCOCC2)cc1)c1cccc(F)c1,i
Cn1nnnc1C1CCCN(C(=O)c2cccc3[nH]ccc23)C1 (centres undefined),32µM*
COc1ccc(CN2Cc3[nH]cnc3C[C@H]2C(=O)NC2CCCCC2)c2ccccc12,35µM*
COc1nc2nc(CCc3ccccc3)n(C)c2cc1-c1ccnn1C,40µM*
COc1ccc(OCCCC(=O)Oc2ccc3oc4ccccc4c3c2)cc1,i
Cc1ccc(C)c(N2CCN(C(=O)c3cc4n(n3)CC(c3ccc(Cl)cc3)OC4)CC2)c1 (centres undefined),i
COc1ccc(NC(=O)N2CCCC(c3noc(COc4ccccc4)n3)C2)c(C)c1 (centres undefined),i
Cc1noc(-c2ccn3c(CNC(=O)c4ccccn4)nnc3c2)n1,i
OCC1(CC2CC2)CCCN(Cc2ccc(C(F)(F)F)nc2)C1 (centres undefined),i
CCc1ccc(-c2[nH]nc3nc(-c4ccc(OC)cc4)cc(C(=O)NCCCOC)c23)cc1,i
Cc1cc(-c2nc3ccncc3[nH]2)c(C)o1,32µM*!
N#Cc1ccc(S(=O)(=O)N2CCC(C(=O)Nc3nc4c(s3)CCC4)CC2)cc1,i
Cc1cc(C)c(S(=O)(=O)N2CCC(n3c(CC(C)C)nc4cccnc43)CC2)c(C)c1,i
Fc1ccc(N2CCN(c3nc(-c4ccccc4F)no3)CC2)cc1,i
COc1cc(C(=O)NC2CCCCC2)ccc1C,i
N#Cc1cc2c(cc1C(=O)c1ccccc1)OCCO2,i
O=C(Nc1ccc(F)cc1)c1cc(-c2ccccn2)nc2ccccc12,i
O=C(NCCc1c[nH]c2ccccc12)c1ccc(Cl)cc1F,i
CC(C)CNC(=O)C1CCN(c2ncnc3sc4c(c23)CCCC4)CC1,i
SMILES,KDM5B inhibitor
OCC1CN(Cc2ccccc2)CC12CCN(C1CCC1)CC2 (centres undefined),i
CN(Cc1ccsc1)C(=O)CC1C=CCC1 (centres undefined),i
COc1ncccc1-c1ccnc(-c2nnc(C)n2C2CCCCC2)c1,28µM*
Cc1cc(=O)oc2cc3occ(-c4ccc(-c5ccccc5)cc4)c3cc12,i
CCc1nn2c(-c3ccco3)ccnc2c1-c1ccccc1,i
CCOc1ccc(NC(=O)CSc2ncc(-c3ccc(F)cc3)o2)cc1,i
O=c1cc(CSc2nnnn2-c2ccccc2)[nH]n1-c1ccc(Cl)cc1,i
CCc1ccc(N2CC(c3noc(-c4ccccc4)n3)CC2=O)cc1 (centres undefined),i
COc1ccc(-c2nc3cc(NC(=O)c4ccc(C)c([N+](=O)[O-])c4)ccc3o2)cc1OC,i
O=C(Nc1ccccc1C(=O)NCCc1ccco1)C1=CSCCO1,i
Cc1cccc(CN2CCCC(O)(CN3CCC(C)CC3)C2=O)c1 (centres undefined),i
COC(=O)c1cccc(COC(=O)c2ccc3c(c2)OCCCO3)c1,i
CCCNC(=O)N1CCC(c2noc(COc3ccc(C)cc3)n2)CC1,i
CN(C(=O)c1ccc2c(c1)NC(C)(COCC1CC1)CO2)c1ccccc1 (centres undefined),i
CC(C(=O)Nc1ccc(OC(F)F)c(Cl)c1)n1cccn1 (centres undefined),i
Cc1ccc(-c2c(C(N)=O)c(C)nc3sc4c(c23)CCC4)cc1,i
O=C1Nc2ccccc2CN(CC2CC2)C12CCNC2 (centres undefined),i
COc1cccc(C(C)N(C)C(=O)c2cc(Cn3ccnc3C(C)C)[nH]n2)c1 (centres undefined),i
CN1CCN(C(=O)CN2CCN(C(C(=O)O)c3cn(CCC(=O)O)c4cc(F)ccc34)CC2)CC1 (centres undefined),i
CCn1c2c(c(=O)[nH]c1=O)C(c1ccc(C)cc1)C1=C(COC1=O)N2 (centres undefined),i
Cc1nc(/C=C/c2ccc(Cl)cc2)sc1C(=O)O,i
COc1ccccc1CCNC(=O)Cn1nc(C(N)=O)c2ccccc2c1=O,i
O=C(NNC(=O)c1ccc(NC(=O)C2CCCCC2)cc1)c1ccc(F)cc1,i
Cc1ccc(NC(=O)N2CCC3(CCNC(=O)CC3)CC2)cc1F,i
CC1(COCC2CC2)COc2ccc(C(=O)NCc3cccc(F)c3)cc2N1 (centres undefined),40µM*
SMILES,KDM5B inhibitor
COc1ccc(-c2c(C(=O)O)sc3c2NC(=O)CC32C(=O)Nc3c(C)cccc32)cc1 (centres undefined),i
COc1cccc(-c2nn(-c3ccccc3)c(OC(C)=O)c2-c2ccc(NC(=O)C3CCCC3)cc2)c1,13µM*
O=C(C1CC1)N(Cc1ccc2c(c1)CN(S(=O)(=O)c1ccc(F)cc1)CCO2)c1ccccc1,i
COC(=O)[C@@H]1Cc2c([nH]c3ccccc23)[C@H]2C[C@@H](NC(C)C)C[C@@H](c3ccc(C)cc3)N21,28µM*
CCCC(=O)N(c1ccc(OC)cc1OC)C1C=CS(=O)(=O)C1 (centres undefined),i
COCCNc1ncc(-c2ccc(NC(C)=O)cc2)c2c1OCC2,35µM*
O=C(NCc1nnc2c(-c3nc(C4CC4)no3)cccn12)C1CC1,22µM*
CC(=O)Nc1cccc(NC(=O)C2CCN(c3nc4ccccc4o3)CC2)c1,i
NC(=O)c1cc(Cl)ccc1OCC(=O)N1CCCCCC1,i
O=C1CC2(CCN(Cc3ccccc3)CC2)Oc2ccccc21,35µM*
O=C1OCC2(CCN(Cc3cccc(OC(F)(F)F)c3)C2)N1c1ccncc1 (centres undefined),i
O=C(c1cccc(Cl)c1)N1CCC(N2CCCCCC2=O)CC1,i
CC(C)c1ccc(CNC(=O)c2cc3n(n2)CC(c2ccc(Cl)cc2)OC3)cc1 (centres undefined),i
Cc1ccc(C(=O)NCCn2ccn3nc(-c4cc(C)ccc4C)cc3c2=O)cc1,i
COc1cc(NC(=O)c2cnc(NCc3ccccc3)nc2C)cc(OC)c1OC,i
CNC(=O)c1cccc(-c2cnc3[nH]cc(CC(=O)NCc4cccs4)c3c2)c1,i
Cc1noc(C)c1-c1cc2cc(CN(C)C)oc2c(Nc2cccnc2)n1,28µM*
O=C(CN(CC1CCOC1)C1CC1)NC1CC1 (centres undefined),i
COc1ccc(NC(=O)[C@@H]2C[C@@H](c3cccc(C(F)(F)F)c3)N(C)C2)cc1OC,i
